# Laboratory results from article doi:10.1101/2025.08.08.669391.
# Target: Splicing factor 3B subunit 1 (UniProt O75533)
# Assay: cross-link between two proteins; cross-linking mass spectrometry
# Sequence of UniProt O75533 (O75533 whole entry): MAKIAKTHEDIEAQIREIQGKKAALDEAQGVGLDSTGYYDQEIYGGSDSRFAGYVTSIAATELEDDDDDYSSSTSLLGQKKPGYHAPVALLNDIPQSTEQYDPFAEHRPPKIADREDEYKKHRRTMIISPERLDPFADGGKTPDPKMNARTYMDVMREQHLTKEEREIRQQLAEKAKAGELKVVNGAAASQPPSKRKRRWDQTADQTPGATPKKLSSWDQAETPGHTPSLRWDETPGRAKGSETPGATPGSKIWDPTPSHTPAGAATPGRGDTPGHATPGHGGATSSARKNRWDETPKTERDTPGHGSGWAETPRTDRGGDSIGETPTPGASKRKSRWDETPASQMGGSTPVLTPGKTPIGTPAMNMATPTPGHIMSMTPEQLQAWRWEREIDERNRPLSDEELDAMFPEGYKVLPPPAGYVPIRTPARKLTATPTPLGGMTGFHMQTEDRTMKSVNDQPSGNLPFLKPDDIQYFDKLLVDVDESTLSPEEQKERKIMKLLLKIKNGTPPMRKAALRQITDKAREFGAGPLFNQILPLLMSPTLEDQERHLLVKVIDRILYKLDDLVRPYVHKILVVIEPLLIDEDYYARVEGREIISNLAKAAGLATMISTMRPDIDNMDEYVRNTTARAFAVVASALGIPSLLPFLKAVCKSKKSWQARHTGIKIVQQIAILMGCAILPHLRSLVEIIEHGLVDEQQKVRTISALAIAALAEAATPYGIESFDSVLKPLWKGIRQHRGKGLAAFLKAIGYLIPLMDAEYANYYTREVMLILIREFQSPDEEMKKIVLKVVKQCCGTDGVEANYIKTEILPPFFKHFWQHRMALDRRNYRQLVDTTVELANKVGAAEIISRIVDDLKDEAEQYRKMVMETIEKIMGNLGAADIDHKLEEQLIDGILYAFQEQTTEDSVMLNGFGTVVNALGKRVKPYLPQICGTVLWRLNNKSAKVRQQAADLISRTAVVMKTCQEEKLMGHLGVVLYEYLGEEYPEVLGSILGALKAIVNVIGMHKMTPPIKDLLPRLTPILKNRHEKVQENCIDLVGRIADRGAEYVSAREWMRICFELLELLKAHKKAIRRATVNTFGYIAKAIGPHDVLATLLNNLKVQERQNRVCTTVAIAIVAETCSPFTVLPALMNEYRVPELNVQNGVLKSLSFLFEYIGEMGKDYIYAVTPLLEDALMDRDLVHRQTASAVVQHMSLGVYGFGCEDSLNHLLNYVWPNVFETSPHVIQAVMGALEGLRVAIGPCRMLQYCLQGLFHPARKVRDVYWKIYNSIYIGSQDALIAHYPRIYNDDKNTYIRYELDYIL
substance,measurement,value
"17S U2 SnRNP complex component HTATSF1, O43719",listed as a hit,yes
